Experimental data as given in ChEMBL document CHEMBL1157539, “Thousands of chemical starting points for antimalarial lead identification” (Nature, 2010).

Tested on: Plasmodium falciparum
Test: GSK_TCMDC: Inhibition of Plasmodium falciparum 3D7 in whole red blood cells, using parasite LDH activity as an index of growth. Test compounds present at 2uM
Type: functional

Q: Which Inhibition does the source give for O=C(/C=C/c1ccc(Cl)c(Cl)c1)NCCCCCN1CCN(C(=O)Nc2ccc(C(F)(F)F)cc2)CC1 here?
A: 99%

Q: COc1ccc2ccccc2c1CCCCN1CCN(CC(c2ccc(F)cc2)N2CCC2)CC1.O=C(O)C(F)(F)F (stereo not drawn) was tested. Which Inhibition did it give?
A: 98%

Q: How did the Inhibition turn out when CC(C)N1CCN(C(CN2CCN(CCCOc3ccc(-c4ccccc4)cc3)CC2)c2ccc(F)cc2)CC1.Cl (stereo not drawn) was run?
A: 100%

Q: How did the Inhibition turn out when Cn1nc(-c2ccc(CN[C@@H]3CCc4ccc(O)cc43)cc2)c2cnc(NC3CCCC3)nc21 was run?
A: 97%

Tested on: Plasmodium falciparum
Test: GSK_TCMDC: Inhibition of Plasmodium falciparum Dd2 in whole red blood cells, using parasite LDH activity as an index of growth. Test compounds present at 2uM
Type: functional

Q: CN1CCC(COc2ccc(CN3CCC(NC(=O)c4cccc(Cl)c4)CC3)cc2)CC1.O=C(O)C(F)(F)F was tested. Which Inhibition did it give?
A: 13%

Q: For Br.C/C=C/C=C/C1=NCCc2cc(OCCC)ccc21, which Inhibition is on record?
A: 40%

Q: Oc1cccc(Nc2nc(NCc3ccccc3)c3ccccc3n2)c1 was tested. Which Inhibition did it give?
A: 99%

Q: Which Inhibition does the source give for N#Cc1cccc(C(=O)Nc2ccc(-c3ccc(CN4CCCC4)cc3)cc2)c1.O=C(O)C(F)(F)F here?
A: 32%

Q: Which Inhibition does the source give for O=C(NC1CCCCC1)N(Cc1cccc(-c2cccc(CNC3CCCC3)c2)c1)C1CCN(Cc2ccccc2)CC1.O=C(O)C(F)(F)F here?
A: 90%

Q: For C=C[C@H]1CN(CCCCCCC)CC[C@H]1CC(=O)Nc1cnnc2ccc(OC)cc12.O=C(O)C(=O)O, which Inhibition is on record?
A: 100%

Q: For Cl.O=C(Nc1ccnc2ccccc12)NC1CCN(CCc2ccccc2)CC1, which Inhibition is on record?
A: 43%

Q: With O=C(N/C=N/c1cc([N+](=O)[O-])c(-c2cccnc2)n1-c1ccc(O)cc1)c1ccccc1 as the compound, how does the Inhibition read?
A: 62%

Q: Cl.O=C(NCCCCN1CCC(O)(c2ccc3c(c2)OCO3)CC1)c1ccc(NC(=O)c2ccc(Cl)cc2)cc1 was tested. Which Inhibition did it give?
A: 6%
